In the supplement of paper PMC8728848:
Many of the other results were omitted from the sample, so the strongest signals are more common in it than they were.

Assays:
Experiment in all cases: glycan array binding signal (z-score within array); higher = stronger binding
Conditions in all cases: glycan notation: IUPAC condensed, linker removed
[1] = molecular target: Fuc(a1-2)Gal(b1-3)GalNAc(b1-3)Gal(a1-4)Gal(b1-4)Glc
How it was run: (§1)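 The Consortium for Functional Glycomics database supplied 3228 glycan arrays, of which those lacking an available protein sequence were dropped. The binding signal, a within-array Z-score, was averaged across arrays of the same protein sequence and across linkers. Negative scores can be read as non-binding.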

[2] = molecular target: Fuc(a1-2)Gal(b1-4)GlcNAc6S
How it was run: as §1

[3] = molecular target: Fuc(a1-2)Gal6S(b1-4)GlcNAc
How it was run: as §1

[4] = molecular target: Fuc(a1-2)[Gal(a1-3)]Gal(b1-3)GlcNAc
How it was run: as §1

[5] = molecular target: Fuc(a1-2)[GalNAc(a1-3)]Gal(b1-4)GlcNAc
How it was run: as §1

Gal(a1-3)GlcNAc = molecular target: Gal(a1-3)GlcNAc
How it was run: as §1

Gal(a1-4)Gal(b1-4)Gal = molecular target: Gal(a1-4)Gal(b1-4)Gal
How it was run: as §1

Gal(a1-4)Gal(b1-4)GalNAc = molecular target: Gal(a1-4)Gal(b1-4)GalNAc
How it was run: as §1

Gal(a1-6)Glc = molecular target: Gal(a1-6)Glc
How it was run: as §1

Gal(b1-3)Gal = molecular target: Gal(b1-3)Gal
How it was run: as §1

[6] = molecular target: Gal(b1-3)[Fuc(a1-4)]GlcNAc(b1-3)Gal(b1-4)GlcNAc
How it was run: as §1

[7] = molecular target: Gal(b1-3)[Neu5Ac(b2-6)]GlcNAc
How it was run: as §1

[8] = molecular target: Gal(b1-4)GalNAc(b1-3)[Fuc(a1-2)]Gal(b1-4)GlcNAc
How it was run: as §1

[9] = molecular target: Gal(b1-4)GlcNAc(b1-3)GalNAc
How it was run: as §1

[10] = molecular target: Gal(b1-4)GlcNAc(b1-6)[Gal(b1-3)]GlcNAc
How it was run: as §1

Gal3S6S(b1-4)GlcNAc6S = molecular target: Gal3S6S(b1-4)GlcNAc6S
How it was run: as §1

Gal4S(b1-4)GlcNAc = molecular target: Gal4S(b1-4)GlcNAc
How it was run: as §1

Gal6S(b1-4)Glc6S = molecular target: Gal6S(b1-4)Glc6S
How it was run: as §1

[11] = molecular target: GlcNAc(b1-4)[GlcNAc(b1-6)]GalNAc
How it was run: as §1

[12] = molecular target: Neu5Ac(a2-3)Gal(b1-3)GalNAc
How it was run: as §1

[13] = molecular target: Neu5Ac(a2-3)Gal(b1-4)GlcNAc(b1-3)Gal(b1-4)[Fuc(a1-3)]GlcNAc
How it was run: as §1

[14] = molecular target: Neu5Ac(a2-3)Gal(b1-4)GlcNAc(b1-6)[Gal(b1-3)]GalNAc
How it was run: as §1

[15] = molecular target: Neu5Ac(a2-3)Gal6S(b1-4)GlcNAc
How it was run: as §1

[16] = molecular target: Neu5Gc(a2-3)Gal(b1-4)GlcNAc
How it was run: as §1

[17] = molecular target: Fuc(a1-2)[GalNAc(a1-4)]Gal(b1-4)GlcNAc
How it was run: as §1

[18] = molecular target: Fuc(a1-3)[Gal(b1-4)]GlcNAc(b1-4)Gal(b1-4)[Fuc(a1-3)]GlcNAc
How it was run: as §1

[19] = molecular target: Fuc(a1-3)[Gal3S(b1-4)]GlcNAc
How it was run: as §1

Gal(b1-3)GlcNAc = molecular target: Gal(b1-3)GlcNAc
How it was run: as §1

[20] = molecular target: Gal(b1-4)GlcNAc(b1-3)Gal(b1-4)GlcNAc(b1-3)Gal(b1-4)GlcNAc
How it was run: as §1

Gal3S(b1-4)Glc6S = molecular target: Gal3S(b1-4)Glc6S
How it was run: as §1

Gal6S(b1-4)Glc = molecular target: Gal6S(b1-4)Glc
How it was run: as §1

GalNAc(a1-3)GalNAc = molecular target: GalNAc(a1-3)GalNAc
How it was run: as §1

Glc(a1-6)Glc(a1-6)Glc = molecular target: Glc(a1-6)Glc(a1-6)Glc
How it was run: as §1

[21] = molecular target: GlcNAc(b1-4)GlcNAc(b1-4)GlcNAc(b1-4)GlcNAc(b1-4)GlcNAc
How it was run: as §1

Kdn(a2-3)Gal(b1-4)GlcNAc = molecular target: Kdn(a2-3)Gal(b1-4)GlcNAc
How it was run: as §1

[22] = molecular target: Neu5Ac(a2-3)Gal(b1-4)GlcNAc(b1-2)Man(a1-3)[GlcNAc(b1-2)Man(b1-4)GlcNAc(b1-2)Man(a1-6)]Man(b1-4)GlcNAc(b1-4)GlcNAc
How it was run: as §1

[23] = molecular target: Neu5Ac(a2-6)Gal(b1-4)GlcNAc(b1-3)Gal(b1-4)[Fuc(a1-3)]GlcNAc(b1-3)Gal(b1-4)[Fuc(a1-3)]GlcNAc
How it was run: as §1

[24] = molecular target: Neu5Ac(a2-8)Neu5Ac(a2-3)[GalNAc(b1-4)]Gal(b1-4)Glc
How it was run: as §1

B1: Epa1 (Candida glabrata), Q6FUW5_CANGA (protein)
chain: MILNPALFLNKCVCIYTTLILLLLTNGGYATSSNDISLASKDPTTFPLGCSPDITTPKKGLSMELYSYDFRKKGSYPCWDAAYLDPNYPRTGYKSHRLLAKVDGVTGNINFYYHATKGCTPQLGHLPASYNYPKPLTMTNFTMLLYGYFRPKVTGFHTFTISADDLLFVNFGAGNAFDCCRRDSSADHFGNYQAYAIWGSKTAKDELTVHLDAGVYYPIRLFYNNREYDGALSFTFKTESNENTVSDFSEYFFSLDDTEEGCPGLISYDSSCASVKTSKIIGIDYHTETPNENLVPITKTIYHLGIPCTGTTTTPLCGSGFYDPLANKCVTINTSSTSSVTKTTSHTTSKEVSFHSSISSQKTLIPKSIPSPYGPIKSQSIPTEMETSSEISSSEYAFSDVISTPSHSPYTKKHSSLNSSSYTSTVIHSLTSYSISQGIFSTSLSEQNITSKSSTDKFSTATSMSNSITQSSIIISQSSTNNENYTTTSMHTSSDKISTETLNNSISTTTSILFSNSSTILKNNTTIISSDKDTHYHPVNPTIVCSTNKTEIICASITQPSISNSNNHWSSSVLRFNSTTVRSTLPSSAGSNETSINVPFSSSTESNASTSSTSTSNSKTVRSTLPSSAGSNETSINVPFSSSTESNTSTSSTSTSNSKTVRSTLPSSAGSNETSINVPFSSSTESNASTSSTSTSNSKTVRSTPFSSAGIIMTSLSQRNNKSASSYASSNSKCYNTADSCRKVHSTPSYLLTSSYTSEGVDYDCSLVSTKLKINDTNCLNNKHTTKSCLKTSVTTTIPTLEIKTARKSSSNTIGLHSYPTSSPNKSISSAPIIGYISSFKTIKTASPSYQTSDLTTITTITSLNNPGSTAVENTHESNDKSRKTSSNDISSKHSVIKETKDAVESSNKSHQTNTLKCSSIIIASSSHNSYESLGGTTLTLTLSKVYSPQNNDTLPFLEISEVNPSRTVLPESSKMMQYLTSTEERNKTARNTIATNIVSISTFHFEGEGNAIRMGYTQLLLMLIGIIVMNIGT
[1]
  glycan array binding signal (z-score): -0.549
[2]
  glycan array binding signal (z-score): 1.65
[3]
  glycan array binding signal (z-score): -0.128
[4]
  glycan array binding signal (z-score): -0.553
[5]
  glycan array binding signal (z-score): -0.557
Gal(a1-3)GlcNAc
  glycan array binding signal (z-score): 0.208
Gal(a1-4)Gal(b1-4)Gal
  glycan array binding signal (z-score): 0.374
Gal(a1-4)Gal(b1-4)GalNAc
  glycan array binding signal (z-score): 1.29
Gal(a1-6)Glc
  glycan array binding signal (z-score): 0.344
Gal(b1-3)Gal
  glycan array binding signal (z-score): 2.4
[6]
  glycan array binding signal (z-score): 1.75
[7]
  glycan array binding signal (z-score): 0.26
[8]
  glycan array binding signal (z-score): 2.42
[9]
  glycan array binding signal (z-score): 2.41
[10]
  glycan array binding signal (z-score): 2.48
Gal3S6S(b1-4)GlcNAc6S
  glycan array binding signal (z-score): -0.544
Gal4S(b1-4)GlcNAc
  glycan array binding signal (z-score): -0.551
Gal6S(b1-4)Glc6S
  glycan array binding signal (z-score): 2.71
[11]
  glycan array binding signal (z-score): -0.556
[12]
  glycan array binding signal (z-score): -0.547
[13]
  glycan array binding signal (z-score): -0.553
[14]
  glycan array binding signal (z-score): 1.96
[15]
  glycan array binding signal (z-score): -0.557
[16]
  glycan array binding signal (z-score): -0.549

B2: CBM32-1 (Clostridium perfringens) (protein)
chain: MGSSHHHHHHSSGLVPRGSHMASGVEITEGVTVTAKGNTEGNTADLAIDGDLSTYWESSNDYKWIEVDLGGIYELSKIEIFNKDEAVYKYNIYASEDGENFNKIAYKNNDNVSDSNGNVHTIDNVRAGKIRIDVVQNSNSDRVNIAEINVFG
[1]
  glycan array binding signal (z-score): -0.205
[17]
  glycan array binding signal (z-score): 0.059
[18]
  glycan array binding signal (z-score): 0.331
[19]
  glycan array binding signal (z-score): -0.283
Gal(b1-3)GlcNAc
  glycan array binding signal (z-score): -0.333
[20]
  glycan array binding signal (z-score): 0.889
Gal3S(b1-4)Glc6S
  glycan array binding signal (z-score): 3.21
Gal3S6S(b1-4)GlcNAc6S
  glycan array binding signal (z-score): 5.08
Gal6S(b1-4)Glc
  glycan array binding signal (z-score): 0.513
Gal6S(b1-4)Glc6S
  glycan array binding signal (z-score): 4.39
GalNAc(a1-3)GalNAc
  glycan array binding signal (z-score): -0.173
Glc(a1-6)Glc(a1-6)Glc
  glycan array binding signal (z-score): -0.279
[21]
  glycan array binding signal (z-score): 5.14
Kdn(a2-3)Gal(b1-4)GlcNAc
  glycan array binding signal (z-score): -0.439
[22]
  glycan array binding signal (z-score): 3.77
[23]
  glycan array binding signal (z-score): 0.193
[24]
  glycan array binding signal (z-score): -0.358
